Measurements as given in article PMC5540273 (PLoS ONE, 2017).

test system: NEK11; conditions: concentration: 1 μM, replicates: in singlicate; n = 1
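Further: KINOMEscan kinase panel screen.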

**Q.** With Cn1ccc2ncnc(Oc3ccc(NC(=O)Nc4ccccc4)cc3)c21 as the compound, how does the “%Inh” value read?
**A.** 0%

**Q.** With COc1cccc(NC(=O)NC2CCN(c3ccnc(Nc4ccc(F)cc4)n3)C2)c1 (stereo not drawn) [GSK1379721] as the compound, how does the “%Inh” value read?
**A.** 2%

**Q.** Cc1ccccc1-n1cnc2c(N)ncnc21 [SKF-97510] was tested. Which “%Inh” value did it give?
**A.** 0%

**Q.** Which “%Inh” value does the source give for COc1ccccc1CNC(=O)c1cc(C(=O)c2ccccc2C)c[nH]1 [GSK364507] here?
**A.** 0%

**Q.** How did the “%Inh” value turn out when Cn1cncc1-c1ccc2ncnc(Nc3ccc(OCc4ccccc4)cc3)c2c1 [GW320571] was run?
**A.** 0%

**Q.** How did the “%Inh” value turn out when O=C1NC(=O)C(N2CCc3ccccc32)=C1c1ccccc1Cl [SB-373598] was run?
**A.** 0%

**Q.** For COc1ccc(Nc2nccc(-c3cccc(NC(=O)c4cc5cc(F)ccc5[nH]4)c3)n2)cc1 [GSK1229782], which “%Inh” value is on record?
**A.** 16%

**Q.** With Cc1c(O)cccc1Nc1ccnc2ccc(C(F)(F)F)cc12.Cl [GW466413] as the compound, how does the “%Inh” value read?
**A.** 0%

**Q.** CC1=C(C(=O)Nc2cc3cn[nH]c3cc2F)C(c2ccc(C(F)(F)F)cc2)CC(=O)N1 (stereo not drawn) [GSK429286] was tested. Which “%Inh” value did it give?
**A.** 0%

**Q.** Which “%Inh” value does the source give for COC(=O)c1c(-c2ccccc2)c2cc(C(=O)O)ccc2c(=O)n1Cc1ccccc1 here?
**A.** 0%

**Q.** How did the “%Inh” value turn out when COc1ccc2nc(-c3cccc(C)n3)nc(Nc3ccncc3)c2c1 [GSK204919] was run?
**A.** 7%

**Q.** Cc1cc(-c2ccc3c(c2)CC[C@@H](N[C@@H](C)c2ccccc2)C3)cnc1N.Cl [GW412617] was tested. Which “%Inh” value did it give?
**A.** 20%

**Q.** With O=C(Nc1ccccc1)Nc1cccc(Oc2ccc3nccn3n2)c1 as the compound, how does the “%Inh” value read?
**A.** 0%

**Q.** With Cc1nnc(-c2ccc3occ(-c4ccc(S(C)=O)cc4)c3c2)[nH]1 (stereo not drawn) as the compound, how does the “%Inh” value read?
**A.** 0%

**Q.** How did the “%Inh” value turn out when Fc1cc(Cl)ccc1Nc1ccnc2cc(-c3ccc(CN4CCCCC4)o3)ccc12 [GW560116] was run?
**A.** 4%

**Q.** For O=C(Nc1n[nH]c2nc(-c3nccs3)c(Br)cc12)C1CC1 [SB-742251], which “%Inh” value is on record?
**A.** 48%

**Q.** Which “%Inh” value does the source give for Cc1cccc(-c2nc(Nc3ccc4[nH]ncc4c3)c3ccccc3n2)n1 [GW857175] here?
**A.** 7%

**Q.** Which “%Inh” value does the source give for CSc1nn2c(=O)cc(N3CCOCC3)nc2n1Cc1cccc(C(F)(F)F)c1C [GSK2363608] here?
**A.** 0%

**Q.** How did the “%Inh” value turn out when O=C(Nc1n[nH]c2nc(-c3nccs3)c(Br)cc12)C1CCCC1 [SB-742609] was run?
**A.** 0%

**Q.** With CS(=O)(=O)c1ccc(-c2c(-c3ncn[nH]3)sc(N3CCOCC3)c2C#N)cc1 as the compound, how does the “%Inh” value read?
**A.** 0%

**Q.** For Cc1cccc(-c2nc(Nc3ccncc3)c3ccccc3n2)n1 [GW855857], which “%Inh” value is on record?
**A.** 0%

**Q.** For CC(=O)Nc1nc2cnc(Nc3cc(NC(=O)c4cccc(CCC#N)c4)ccc3C)nc2s1, which “%Inh” value is on record?
**A.** 0%

**Q.** COc1cc2nccc(Nc3ccc(NC(=O)c4ccc(C)cc4)c(O)c3)c2cc1OC.Cl [GW440132] was tested. Which “%Inh” value did it give?
**A.** 0%

**Q.** Cc1ccc(NC(=O)Nc2cc(C(C)(C)C)nn2-c2ccccc2)cc1 [GSK1014915] was tested. Which “%Inh” value did it give?
**A.** 0%

**Q.** With COC(=O)c1c(-c2ccccc2)c2cc(OC)ccc2c(=O)n1Cc1ccccc1 as the compound, how does the “%Inh” value read?
**A.** 0%

**Q.** CCCc1ccc(S(=O)(=O)NC2CCN(c3ccnc(Nc4ccc(F)cc4)n3)C2)cc1 (stereo not drawn) [GSK1379715] was tested. Which “%Inh” value did it give?
**A.** 1%

**Q.** Cn1ccc2ncnc(Oc3ccc(Nc4nc5ccccc5[nH]4)cc3)c21 was tested. Which “%Inh” value did it give?
**A.** 0%

**Q.** How did the “%Inh” value turn out when O=S(=O)(c1ccc(-c2ccnc3[nH]ccc23)cc1)N1CCCC1 [GSK846226] was run?
**A.** 0%

**Q.** O=C(O)COc1ncnc2cc(-c3ccc4[nH]ncc4c3)sc12 was tested. Which “%Inh” value did it give?
**A.** 1%

**Q.** Which “%Inh” value does the source give for Cc1cccc(-c2nc(Nc3cccc(C(N)=O)c3)c3ccccc3n2)n1 [GW876019] here?
**A.** 0%

**Q.** O=c1cc(N2CCOCC2)nc2n(Cc3cccc(Cl)c3Cl)ccn12 [GSK2286295] was tested. Which “%Inh” value did it give?
**A.** 0%

**Q.** Which “%Inh” value does the source give for COc1cccc(-c2cc(-c3c[nH]nc3-c3ccccn3)ccn2)c1 [GW680338] here?
**A.** 0%

**Q.** For COc1ccc(CNC(=O)NC2CCN(c3ccnc(Nc4cc(OC)c(OC)c(OC)c4)n3)C2)cc1 (stereo not drawn) [GSK1379748], which “%Inh” value is on record?
**A.** 18%

**Q.** For Cc1ccc(-c2cc(-c3c[nH]nc3-c3ccccn3)ccn2)cc1 [GW684088], which “%Inh” value is on record?
**A.** 30%

**Q.** Cl.O=C(Nc1cccc(-c2nn3ncccc3c2-c2ccnc(Nc3cccnc3)n2)c1)c1c(F)cccc1F [GSK312879] was tested. Which “%Inh” value did it give?
**A.** 0%

**Q.** Which “%Inh” value does the source give for Nc1nc(-c2nccs2)c(-c2ccnc3ccccc23)s1 [GW693542] here?
**A.** 12%

test system: NEK1; conditions: concentration: 1 μM, replicates: in singlicate; n = 1

**Q.** With Cn1ccc2ncnc(Oc3ccc(NC(=O)Nc4ccccc4)cc3)c21 as the compound, how does the “%Inh” value read?
**A.** 0%

**Q.** With COc1cccc(NC(=O)NC2CCN(c3ccnc(Nc4ccc(F)cc4)n3)C2)c1 (stereo not drawn) [GSK1379721] as the compound, how does the “%Inh” value read?
**A.** 0%

**Q.** For Cc1ccccc1-n1cnc2c(N)ncnc21 [SKF-97510], which “%Inh” value is on record?
**A.** 11%

**Q.** For COc1ccccc1CNC(=O)c1cc(C(=O)c2ccccc2C)c[nH]1 [GSK364507], which “%Inh” value is on record?
**A.** 0%

**Q.** How did the “%Inh” value turn out when Cn1cncc1-c1ccc2ncnc(Nc3ccc(OCc4ccccc4)cc3)c2c1 [GW320571] was run?
**A.** 0%

**Q.** For O=C1NC(=O)C(N2CCc3ccccc32)=C1c1ccccc1Cl [SB-373598], which “%Inh” value is on record?
**A.** 0%

**Q.** Which “%Inh” value does the source give for COc1ccc(Nc2nccc(-c3cccc(NC(=O)c4cc5cc(F)ccc5[nH]4)c3)n2)cc1 [GSK1229782] here?
**A.** 12%

**Q.** Cc1c(O)cccc1Nc1ccnc2ccc(C(F)(F)F)cc12.Cl [GW466413] was tested. Which “%Inh” value did it give?
**A.** 0%

**Q.** How did the “%Inh” value turn out when CC1=C(C(=O)Nc2cc3cn[nH]c3cc2F)C(c2ccc(C(F)(F)F)cc2)CC(=O)N1 (stereo not drawn) [GSK429286] was run?
**A.** 0%

**Q.** Which “%Inh” value does the source give for COC(=O)c1c(-c2ccccc2)c2cc(C(=O)O)ccc2c(=O)n1Cc1ccccc1 here?
**A.** 22%

**Q.** For COc1ccc2nc(-c3cccc(C)n3)nc(Nc3ccncc3)c2c1 [GSK204919], which “%Inh” value is on record?
**A.** 0%

**Q.** For Cc1cc(-c2ccc3c(c2)CC[C@@H](N[C@@H](C)c2ccccc2)C3)cnc1N.Cl [GW412617], which “%Inh” value is on record?
**A.** 0%

**Q.** How did the “%Inh” value turn out when O=C(Nc1ccccc1)Nc1cccc(Oc2ccc3nccn3n2)c1 was run?
**A.** 0%

**Q.** Which “%Inh” value does the source give for Cc1nnc(-c2ccc3occ(-c4ccc(S(C)=O)cc4)c3c2)[nH]1 (stereo not drawn) here?
**A.** 0%

**Q.** Fc1cc(Cl)ccc1Nc1ccnc2cc(-c3ccc(CN4CCCCC4)o3)ccc12 [GW560116] was tested. Which “%Inh” value did it give?
**A.** 0%

**Q.** Which “%Inh” value does the source give for O=C(Nc1n[nH]c2nc(-c3nccs3)c(Br)cc12)C1CC1 [SB-742251] here?
**A.** 0%

**Q.** With Cc1cccc(-c2nc(Nc3ccc4[nH]ncc4c3)c3ccccc3n2)n1 [GW857175] as the compound, how does the “%Inh” value read?
**A.** 0%

**Q.** CSc1nn2c(=O)cc(N3CCOCC3)nc2n1Cc1cccc(C(F)(F)F)c1C [GSK2363608] was tested. Which “%Inh” value did it give?
**A.** 0%

**Q.** With O=C(Nc1n[nH]c2nc(-c3nccs3)c(Br)cc12)C1CCCC1 [SB-742609] as the compound, how does the “%Inh” value read?
**A.** 0%

**Q.** CS(=O)(=O)c1ccc(-c2c(-c3ncn[nH]3)sc(N3CCOCC3)c2C#N)cc1 was tested. Which “%Inh” value did it give?
**A.** 4%

**Q.** Which “%Inh” value does the source give for Cc1cccc(-c2nc(Nc3ccncc3)c3ccccc3n2)n1 [GW855857] here?
**A.** 0%

**Q.** For CC(=O)Nc1nc2cnc(Nc3cc(NC(=O)c4cccc(CCC#N)c4)ccc3C)nc2s1, which “%Inh” value is on record?
**A.** 0%

**Q.** How did the “%Inh” value turn out when COc1cc2nccc(Nc3ccc(NC(=O)c4ccc(C)cc4)c(O)c3)c2cc1OC.Cl [GW440132] was run?
**A.** 2%

**Q.** With Cc1ccc(NC(=O)Nc2cc(C(C)(C)C)nn2-c2ccccc2)cc1 [GSK1014915] as the compound, how does the “%Inh” value read?
**A.** 0%

**Q.** Which “%Inh” value does the source give for COC(=O)c1c(-c2ccccc2)c2cc(OC)ccc2c(=O)n1Cc1ccccc1 here?
**A.** 7%

**Q.** CCCc1ccc(S(=O)(=O)NC2CCN(c3ccnc(Nc4ccc(F)cc4)n3)C2)cc1 (stereo not drawn) [GSK1379715] was tested. Which “%Inh” value did it give?
**A.** 88%

**Q.** Which “%Inh” value does the source give for Cn1ccc2ncnc(Oc3ccc(Nc4nc5ccccc5[nH]4)cc3)c21 here?
**A.** 0%

**Q.** With O=S(=O)(c1ccc(-c2ccnc3[nH]ccc23)cc1)N1CCCC1 [GSK846226] as the compound, how does the “%Inh” value read?
**A.** 12%

**Q.** How did the “%Inh” value turn out when O=C(O)COc1ncnc2cc(-c3ccc4[nH]ncc4c3)sc12 was run?
**A.** 0%

**Q.** For Cc1cccc(-c2nc(Nc3cccc(C(N)=O)c3)c3ccccc3n2)n1 [GW876019], which “%Inh” value is on record?
**A.** 6%

**Q.** With O=c1cc(N2CCOCC2)nc2n(Cc3cccc(Cl)c3Cl)ccn12 [GSK2286295] as the compound, how does the “%Inh” value read?
**A.** 0%

**Q.** With COc1cccc(-c2cc(-c3c[nH]nc3-c3ccccn3)ccn2)c1 [GW680338] as the compound, how does the “%Inh” value read?
**A.** 0%

**Q.** How did the “%Inh” value turn out when COc1ccc(CNC(=O)NC2CCN(c3ccnc(Nc4cc(OC)c(OC)c(OC)c4)n3)C2)cc1 (stereo not drawn) [GSK1379748] was run?
**A.** 8%

**Q.** How did the “%Inh” value turn out when Cc1ccc(-c2cc(-c3c[nH]nc3-c3ccccn3)ccn2)cc1 [GW684088] was run?
**A.** 0%

**Q.** For Cl.O=C(Nc1cccc(-c2nn3ncccc3c2-c2ccnc(Nc3cccnc3)n2)c1)c1c(F)cccc1F [GSK312879], which “%Inh” value is on record?
**A.** 0%

**Q.** For Nc1nc(-c2nccs2)c(-c2ccnc3ccccc23)s1 [GW693542], which “%Inh” value is on record?
**A.** 0%
